PubChem BioAssay AID1159580 (chemical genetic matrix, 2015)
Several values for one entry are separate records, joined by “and”; a condition that tells them apart may be missing. Equal values may be shown once. Out of some 5,500 compounds screened, about 2,000 (36%) were called active. Another 18% or so got no clear call; they are omitted. Cut-off read from the data, not from the text of the source: active = normalized growth mostly below about 0.91 (no sharp cut-off); inconclusive = no clear call, values can overlap the other calls; inactive = mostly above about 0.92. This is one part of the list.

Assay: chemical genetic growth profiling, strain panel (AID 1159580);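 note: tested at 20 µM; growth read once vehicle control cultures reached saturation at 30 °C; 1 = growth at the plate median or of vehicle wells; lower values mean less growth of the strain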
Settings: growth OD

Measured: normalized growth

CC(C)(C)NCC(O)c1ccccc1Cl (stereo unspecified)
inactive: S. cerevisiae deletion strains, locus YJR075W, strain HOC1, stronger effect = lower value 1.01 and 1.04 | S. cerevisiae deletion strains, locus YKL009W, strain mrt4, stronger effect = lower value 0.96 | S. cerevisiae deletion strains, locus YKL068W, stronger effect = lower value 0.991 | S. cerevisiae deletion strains, locus YKL085W, strain MDH1 (second series), stronger effect = lower value 0.983 | S. cerevisiae deletion strains, locus YKL085W, strain MDH1, stronger effect = lower value 0.983 | S. cerevisiae deletion strains, locus YKL160W, strain elf1, stronger effect = lower value 1.02 | S. cerevisiae deletion strains, locus YKL190W, strain CNB1, stronger effect = lower value 0.995 | S. cerevisiae deletion strains, locus YKR001C, strain vps1, stronger effect = lower value 0.976 | S. cerevisiae deletion strains, locus YKR026C, strain gcn3, stronger effect = lower value 0.994 | S. cerevisiae deletion strains, locus YKR091W, strain srl3, stronger effect = lower value 0.997 | S. cerevisiae deletion strains, locus YLL001W, strain dnm1, stronger effect = lower value 1 | S. cerevisiae deletion strains, locus YLL026W, stronger effect = lower value 0.983 | S. cerevisiae deletion strains, locus YLL041C, strain sdh2, stronger effect = lower value 0.997 | S. cerevisiae deletion strains, locus YLR027C, strain aat2, stronger effect = lower value 0.992 | S. cerevisiae deletion strains, locus YLR039C, strain RIC1, stronger effect = lower value 0.923 | S. cerevisiae deletion strains, locus YLR058C, strain SHM2, stronger effect = lower value 0.975 | S. cerevisiae deletion strains, locus YLR102C, strain apc9, stronger effect = lower value 0.986 | S. cerevisiae deletion strains, locus YLR113W, strain HOG1, stronger effect = lower value 1.01 | S. cerevisiae deletion strains, locus YLR221C, strain rsa3, stronger effect = lower value 1.01 | S. cerevisiae deletion strains, locus YLR258W, strain gsy2, stronger effect = lower value 0.974 | S. cerevisiae deletion strains, locus YLR262C, strain YPT6 (second series), stronger effect = lower value 0.997 | S. cerevisiae deletion strains, locus YLR262C, strain YPT6, stronger effect = lower value 0.887 | S. cerevisiae deletion strains, locus YLR268W, strain sec22, stronger effect = lower value 1.09 | S. cerevisiae deletion strains, locus YLR320W, strain mms22, stronger effect = lower value 0.981 | S. cerevisiae deletion strains, locus YLR330W, strain CHS5, stronger effect = lower value 0.992 | S. cerevisiae deletion strains, locus YLR342W, strain FKS1 (second series), stronger effect = lower value 0.967 | S. cerevisiae deletion strains, locus YLR342W, strain FKS1, stronger effect = lower value 0.999 | S. cerevisiae deletion strains, locus YLR357W, strain rsc2, stronger effect = lower value 0.982 | S. cerevisiae deletion strains, locus YLR370C, strain arc18, stronger effect = lower value 0.997 | S. cerevisiae deletion strains, locus YLR371W, strain rom2, stronger effect = lower value 0.982 | S. cerevisiae deletion strains, locus YLR384C, strain iki3, stronger effect = lower value 0.989 | S. cerevisiae deletion strains, locus YLR418C, strain cdc73, stronger effect = lower value 0.993 | S. cerevisiae deletion strains, locus YML016C, strain PPZ1, stronger effect = lower value 0.99 | S. cerevisiae deletion strains, locus YML032C, strain rad52, stronger effect = lower value 1.02 | S. cerevisiae deletion strains, locus YML120C, strain ndi1, stronger effect = lower value 1.01 | S. cerevisiae deletion strains, locus YML124C, strain tub3, stronger effect = lower value 0.984 | S. cerevisiae deletion strains, locus YMR058W, strain fet3, stronger effect = lower value 0.997 | S. cerevisiae deletion strains, locus YMR078C, strain ctf18, stronger effect = lower value 0.982 | S. cerevisiae deletion strains, locus YMR125W, strain sto1, stronger effect = lower value 0.962 | S. cerevisiae deletion strains, locus YMR129W, stronger effect = lower value 0.967 | S. cerevisiae deletion strains, locus YMR205C, strain PFK2, stronger effect = lower value 0.951 | S. cerevisiae deletion strains, locus YMR223W, strain ubp8, stronger effect = lower value 0.96 | S. cerevisiae deletion strains, locus YMR231W, strain pep5, stronger effect = lower value 0.998 | S. cerevisiae deletion strains, locus YMR263W, strain SAP30, stronger effect = lower value 0.993 and 0.995 | S. cerevisiae deletion strains, locus YMR307W, strain GAS1, stronger effect = lower value 0.994 and 0.992 | S. cerevisiae deletion strains, locus YNL067W, strain RPL9B, stronger effect = lower value 1.02 | S. cerevisiae deletion strains, locus YNL071W, strain lat1, stronger effect = lower value 1 | S. cerevisiae deletion strains, locus YNL128W, strain TEP1, stronger effect = lower value 0.962 | S. cerevisiae deletion strains, locus YNL153C, strain GIM3, stronger effect = lower value 1.01 | S. cerevisiae deletion strains, locus YNL175C, strain NOP13, stronger effect = lower value 1.02 | S. cerevisiae deletion strains, locus YNL183C, strain NPR1, stronger effect = lower value 0.939 | S. cerevisiae deletion strains, locus YNL197C, strain WHI3, stronger effect = lower value 0.981 | S. cerevisiae deletion strains, locus YNL209W, strain ssb2, stronger effect = lower value 1 | S. cerevisiae deletion strains, locus YNL224C, strain SQS1, stronger effect = lower value 1.01 | S. cerevisiae deletion strains, locus YNL233W, strain BNI4, stronger effect = lower value 1.02 | S. cerevisiae deletion strains, locus YNL248C, strain rpa49, stronger effect = lower value 1.02 | S. cerevisiae deletion strains, locus YNL250W, strain rad50, stronger effect = lower value 0.976 | S. cerevisiae deletion strains, locus YNL271C, strain bni1, stronger effect = lower value 0.987 | S. cerevisiae deletion strains, locus YNL298W, strain CLA4, stronger effect = lower value 0.975 | S. cerevisiae deletion strains, locus YNL307C, strain MCK1, stronger effect = lower value 0.992 | S. cerevisiae deletion strains, locus YNL322C, strain KRE1 (second series), stronger effect = lower value 0.989 | S. cerevisiae deletion strains, locus YNL322C, strain KRE1, stronger effect = lower value 0.996 and 1 | S. cerevisiae deletion strains, locus YNR049C, strain mso1, stronger effect = lower value 0.994 | S. cerevisiae deletion strains, locus YNR052C, strain pop2, stronger effect = lower value 0.985 | S. cerevisiae deletion strains, locus YOL006C, strain TOP1, stronger effect = lower value 1.03 | S. cerevisiae deletion strains, locus YOL012C, strain htz1 0.982 | S. cerevisiae deletion strains, locus YOL147C, strain pex11, stronger effect = lower value 0.992 | S. cerevisiae deletion strains, locus YOR001W, strain rrp6, stronger effect = lower value 0.996 | S. cerevisiae deletion strains, locus YOR061W, strain CKA2, stronger effect = lower value 0.969 | S. cerevisiae deletion strains, locus YOR069W, strain VPS5, stronger effect = lower value 0.991 | S. cerevisiae deletion strains, locus YOR070C, strain gyp1, stronger effect = lower value 0.992 | S. cerevisiae deletion strains, locus YOR080W, strain dia2, stronger effect = lower value 0.974 | S. cerevisiae deletion strains, locus YOR083W, strain WHI5 (second series), stronger effect = lower value 1.02 | S. cerevisiae deletion strains, locus YOR083W, strain WHI5, stronger effect = lower value 1.01 | S. cerevisiae deletion strains, locus YOR106W, strain vam3, stronger effect = lower value 1.01 | S. cerevisiae deletion strains, locus YOR136W, strain idh2, stronger effect = lower value 0.983 | S. cerevisiae deletion strains, locus YOR144C, strain elg1, stronger effect = lower value 0.996 | S. cerevisiae deletion strains, locus YOR184W, strain ser1, stronger effect = lower value 0.98 | S. cerevisiae deletion strains, locus YOR231W, strain MKK1, stronger effect = lower value 0.99 | S. cerevisiae deletion strains, locus YOR265W, strain rbl2, stronger effect = lower value 0.99 | S. cerevisiae deletion strains, locus YOR270C, strain vph1, stronger effect = lower value 1.05 | S. cerevisiae deletion strains, locus YOR290C, strain snf2, stronger effect = lower value 0.956 | S. cerevisiae deletion strains, locus YOR316C, strain cot1, stronger effect = lower value 0.995 | S. cerevisiae deletion strains, locus YPL051W, strain arl3, stronger effect = lower value 0.999 | S. cerevisiae deletion strains, locus YPL055C, strain LGE1, stronger effect = lower value 0.989 and 1 | S. cerevisiae deletion strains, locus YPL078C, strain atp4, stronger effect = lower value 1.01 | S. cerevisiae deletion strains, locus YPL106C, strain sse1, stronger effect = lower value 0.944 | S. cerevisiae deletion strains, locus YPL240C, strain hsp82, stronger effect = lower value 0.994 | S. cerevisiae deletion strains, locus YPL241C, strain CIN2, stronger effect = lower value 0.984 and 1 | S. cerevisiae deletion strains, locus YPL256C, strain CLN2, stronger effect = lower value 0.984 | S. cerevisiae deletion strains, locus YPR119W, strain clb2, stronger effect = lower value 0.987 | S. cerevisiae deletion strains, locus YPR141C, strain kar3, stronger effect = lower value 0.982 | S. cerevisiae deletion strains, locus YPR163C, strain tif3, stronger effect = lower value 0.981 | S. cerevisiae deletion strains, locus YPR167C, strain met16, stronger effect = lower value 0.993 | S. cerevisiae deletion strains, strain wtn01, stronger effect = lower value 1.01 | S. cerevisiae strains, strain wild type, stronger effect = lower value 0.988
